We go through 59 molecules from ChEMBL document CHEMBL4513216, “Probing the Open Global Health Chemical Diversity Library for Multistage-Active Starting Points for Next-Generation Antimalarials” (ACS Infect Dis, 2020).

Each structure is given as a SMILES string. In all, about 69,000 compounds went through this assay and about 8,600 (12%) showed an effect of 50% or more. Only a selection was taken, and strong results are over-represented in it overall.

For the assay, the system named is Plasmodium berghei. Description: Screen against P. berghei liver stage (PbLuc), transformed with Luciferase, at 10uM. The assay is classed as functional, HepG2. The note with it: tested at 10 uM.
As for `CN1CC(=O)N(c2cccc(F)c2)CC12CCN(Cc1cnn(C)c1)C2` (centres undefined), the INHIBITION was 18.2%.

Take `CC(O)CN1CCC(CN(C)CC(=O)NC2CCOCC2)CC1` (centres undefined): the INHIBITION is given as -8.31%.

As for `CCCc1noc(CCC(=O)N2CCCC2c2ccncc2)n1` (centres undefined), the INHIBITION was 13.3%.

`O=C(Nc1cn[nH]c1)c1ccncc1`: the INHIBITION came out at 35.95%.

Turning to `COc1nn(C)c2c1CCCN(C(=O)c1cscn1)C2`, the INHIBITION turned out to be 51.2%.

Consider `CCOCCN1CCC=C(C2c3nc[nH]c3CCN2C(C)=O)C1` (centres undefined), for which the INHIBITION was 36.6%.

`CC(c1cccc(F)c1)N1CCN(Cc2nccn2C)CC1` (centres undefined): the INHIBITION is listed as -39.7%.

With `Cn1ncc(N2CCN(Cc3ccc(S(C)(=O)=O)cc3)CC2)cc1=O`, the INHIBITION was 27.6%.

As to `CC(C)Nc1nc(N2CCCC2)nc2c1CN(c1ncc(F)cn1)CC2`, the INHIBITION is given as 65.8%.

With `Cc1nc(-c2cc(C(=O)N3CCCN(C)CC3)c3ccccn23)cn1C`, the INHIBITION was 21.7%.

As for `CCCN1CCCN(C(=O)Nc2ccc3c(c2)OCO3)CC1`, the INHIBITION is recorded as -42.1%.

As to `CN(C)c1nccc(C2CN(C(=O)CO)C2)n1`, the INHIBITION is 1.5%.

As for `CCOCC(=O)N1CCC(C)(c2nccs2)CC1`, the INHIBITION is on record as 38.05%.

Take `Cc1nc(CNC(=O)NC(C)c2ccc3c(c2)OCCCO3)cs1` (centres undefined): the INHIBITION is reported as 1.04%.

As to `CCc1c(O)n(C(C)CC)c(SCC(=O)c2ccccc2)nc1=O` (centres undefined), the INHIBITION worked out at 36.7%.

With `O=C(Nc1ccc2c(c1)C(=O)NC2)c1ccc(S(=O)(=O)C(F)(F)F)cc1`, the INHIBITION came out at 55%.

Consider `CNC(=O)CCC(=O)N1CCOC(c2ccc3cc(OC)ccc3c2)C1` (centres undefined), for which the INHIBITION was determined as 78.15%.

In the case of `c1ccc(-c2ncn(CCCN3CCOCC3)c2-c2ccncc2)cc1`, the INHIBITION is 55.4%.

Turning to `Cc1nnsc1-c1nnc2sc(C(C)C)nn12`, the INHIBITION is on record as 12.5%.

Turning to `COc1ccc(C(C)N2CCC(CO)CC2)cc1Cl` (centres undefined), the INHIBITION is 40.6%.

As for `c1ccc(-c2cc(CN3CCCCCC3c3ccco3)on2)nc1` (centres undefined), the INHIBITION came out at -15%.

On to `Cc1ccc(CCC(C)NC2CCN(C(N)=O)CC2)cc1` (centres undefined), for which the INHIBITION is -4.15%.

On to `CCCC(C(=O)NCCc1nc(C)cs1)N(C)C` (centres undefined), for which the INHIBITION is given as 26%.

As for `Cc1nc2ccccc2nc1CN(C)CC1CCCN1c1cccnn1` (centres undefined), the INHIBITION is 10.2%.

In the case of `Cc1nc(CCN)cc(N2CCCN(C(=O)c3ccco3)CC2)n1`, the INHIBITION was 50.3%.

On to `CC(=O)Nc1cccc2c1ccn2CC(=O)Nc1n[nH]c(CC(C)C)n1`, for which the INHIBITION is listed as 71.3%.

`COCc1nc(C(=O)NS(=O)(=O)c2ccc(Cl)cc2F)cs1`: the INHIBITION is recorded as -64.25%.

In the case of `CC(C)Cc1noc(CN2CCOCC2C)n1` (centres undefined), the INHIBITION came to 51%.

Consider `O=C(Cc1ccccc1)N1CCC2(CC1)COCCN2CC1CC1`, for which the INHIBITION amounted to 6.6%.

`c1ccc2c(c1)ccn2CCCNC1CCOC2(CCOCC2)C1` (centres undefined): the INHIBITION is given as -27.5%.

For `CS(=O)(=O)NCc1nnc2n1CCN(Cc1ccncc1)C2`, the INHIBITION is on record as 64.9%.

In the case of `O=C(C1SCCc2sccc21)N1CC(O)C1` (centres undefined), the INHIBITION is reported as 6.33%.

Turning to `Cc1ccc(C(=O)N2C[C@H](OCc3cccnc3)[C@H]3COC[C@H]32)cn1`, the INHIBITION came out at 25.3%.

On to `Cc1nnc(NC(=O)CCc2c(C)nn3cnnc3c2C)s1`, for which the INHIBITION is given as 16.6%.

As to `C/C=C(\C)CN1C[C@H](NC(=O)CN2CCCC2=O)[C@@H](c2ccc(C)o2)C1`, the INHIBITION was found to be 18.3%.

On to `O=C([C@@H]1COC[C@H]2CN(CC3CC3)C[C@H]21)N1CCC(F)CC1`, for which the INHIBITION worked out at 12.7%.

Regarding `Cc1ccc(N2CCC3(CCC(=O)N3Cc3ccncc3)CC2)nn1`, the INHIBITION is on record as 3.17%.

`CCOC(=O)CC(C)Nc1nc(C2CCCC2)nc2c1cnn2C` (centres undefined): the INHIBITION worked out at 61%.

Take `CC1CN(C)CCN1C(=O)c1cccn1Cc1cccnc1` (centres undefined): the INHIBITION is recorded as 17.9%.

`Cc1nn(C)c(C)c1C1CCCN1Cc1ccc(C(N)=O)cc1` (centres undefined): the INHIBITION is listed as 13.3%.

As to `COCCNC(=O)c1cc(S(=O)(=O)N2CCCCC2)cs1`, the INHIBITION came out at -4.86%.

With `CCn1cc(CN2CCN(C(=O)c3cc(Br)cs3)CC2)c(C)n1`, the INHIBITION is on record as 38.3%.

As for `c1cnnc(N2CCCC(NCc3ccncc3)C2)c1` (centres undefined), the INHIBITION was determined as 30.8%.

For `Cc1ccc(N(CCC#N)C(=O)CN2CCCC2c2ccsc2)cc1C` (centres undefined), the INHIBITION is reported as -10.75%.

Turning to `Cn1ccc(C(=O)NC2CCC23CCN(C(=O)c2ccncc2)CC3)c1` (centres undefined), the INHIBITION is reported as 13.5%.

As to `Cc1csc2nc3n(c(=O)c12)CCN(C(=O)c1ccncc1)CC3`, the INHIBITION was 56.9%.

With `O=C1CN(Cc2nnc(-c3ccc(Br)cc3)o2)CCN1`, the INHIBITION was determined as 10.8%.

As for `CC(=O)NC[C@]1(O)CCN(C(=O)c2ccc3c(c2)CCC3)C[C@H]1O`, the INHIBITION is reported as 14.5%.

Regarding `COCCN1CCC(c2nc3c([nH]2)CCCNC3=O)CC1`, the INHIBITION was determined as 44%.

With `O=C(Nc1cccc(CNCc2cccnc2)c1)C1CCCC1`, the INHIBITION is on record as 39.65%.

On to `CC(C)c1noc(C2CCCN2S(=O)(=O)Cc2ccc(F)cc2)n1` (centres undefined), for which the INHIBITION came to 28.7%.

As to `CCc1nc(N2CCN(c3ncccn3)CC2)c2cnn(C)c2n1`, the INHIBITION is recorded as -3.55%.

Take `COc1ccc(C(C)C)cc1C1CC(=O)NCc2nc(N(C)C)sc21` (centres undefined): the INHIBITION came out at 52.2%.

In the case of `Cc1ccc(CN2CCC3(CC2)COCCN3S(C)(=O)=O)o1`, the INHIBITION is recorded as 11.6%.

For the molecule `CCCC(=O)N1CCCCC1c1nc(N(C)C)ncc1-c1cc(C)no1` (centres undefined), the INHIBITION is reported as 23.1%.

As to `CSc1ccccc1C(=O)N(C)Cc1nncn1C(C)C`, the INHIBITION is on record as 37.4%.

With `CCOC(=O)C1(Cc2ccc(Cl)cc2)CCN(Cc2ncc[nH]2)CC1`, the INHIBITION was determined as 82.1%.

For `CC(C)C(O)CNC(=O)Nc1cnn(Cc2ccccc2)c1` (centres undefined), the INHIBITION was 4.82%.

On to `CSCC(=O)NS(=O)(=O)c1ccc2c(c1)OCCO2`, for which the INHIBITION is 8.315%.
